# Assay outcomes from PubChem BioAssay.
# ERAP1 inh = human ERAP1 aminopeptidase inhibitors, primary screen, biochemical, single point, plate reader. recombinant ERAP1, Leu-AMC fluorescence, 60 min. actives 0.15% (n = 340,000). inhibition, % at 10.7 µM. AID 652197, 2013;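 active = mean replicate inhibition of at least 30%, or all replicates individually reaching that 30% level; inactive = mean below 30% and not every replicate reaching it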;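 also: 0% = neutral control wells and 100% = L-leucinethiol positive control wells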
# DENV2 CPE rescue = inhibitors of DENV2 cytopathic effect, primary screen, cell-based, plate reader, single concentration; DENV2-infected cells, cytopathic effect rescue; actives 1.7% (n = 350,000); CPE inhibition, % at 9.99 µM; in the data active = CPE inhibition above about 20%, passing the limit was not always enough; inconclusive = no clear call, values can overlap the other calls; tested in BHK-21 cells;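 also: 0% = median of neutral control wells and 100% = median of positive control wells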
# ERp5 inh = inhibitors of ERp5-driven insulin aggregation, primary screen, biochemical, turbidity, absorbance 650 nm, single point | AID 651711, 2012 | Protein disulfide-isomerase A6 (Homo sapiens), Q15084 | 90 min | inhibition, % at 9.99 µM | actives 0.05% (n = 350,000);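 active = mean replicate inhibition above about 25%, with every replicate also reaching it, limit read from the data, passing the limit was not always enough; inconclusive = only one of those two criteria met; inactive = neither criterion met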
# PDI turbidity = inhibitors of human PDI, primary screen, biochemical, turbidity, single point, plate reader; actives 0.052% (n = 350,000); Protein disulfide-isomerase (Homo sapiens), P07237; PDI insulin aggregation turbidity, A650, 90 min; inhibition, % at 10 µM;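 active = mean inhibition across replicates of 30% or more, whatever share of single replicates reach that level; inconclusive = mean inhibition below 30% while every single replicate reaches 30%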
# AF4-AF9 inh = inhibitors of AF4 peptide binding to AF9, primary screen, biochemical, AlphaScreen, biotin-AF4 peptide, FLAG-AF9, single point. inhibition, % at 10 µM. actives 0.47% (n = 350,000). AID 651704, 2012. Protein AF-9 (Homo sapiens), P42568;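 active = every replicate reaching a set inhibition limit, whatever the replicate mean, cut at about 25% in these data; inconclusive = mean inhibition reaches that limit but some replicates miss it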;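 also: 0% = plate neutral control median and 100% = total signal loss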
# AlphaScreen intf = AlphaScreen signal interference counter-screen, dose response, artefact control, biochemical, cherry-picked samples, luminescence | shares compounds with AF4-AF9 inh | AC50, µM (top dose mostly 12 µM), without a hit: at the highest dose activity change, negative = inhibition | actives 45% (n = 530) | AID 720494, 2013; cut-off not given, nearly all actives have AC50 up to about 14 µM
# * hit, by the source's call; ? = inconclusive; . = no result given. An excerpt weighted towards active compounds, which were near 1.8% of everything screened.
SMILES,ERAP1 inh,DENV2 CPE rescue,ERp5 inh,PDI turbidity,AF4-AF9 inh,AlphaScreen intf
COc1cc2c(c(OC)c1OC)-c1ccc(O)c(=O)cc1[C@@H](N)CC2,2,86*,6,.,48*,7.6µM*
CN(C)c1ccc(/C=C/c2cc[n+](C)c3ccccc23)cc1,10,7,-13,-7,41*,2.9µM*
O=C(CCN1CC1)OCCOC(=O)CCN1CC1,0,8,-4,0,?,-15%
CCN(CC)c1ccc(C(=C2C=CC(=[N+](CC)CC)C=C2)c2ccccc2)cc1,13,-1,12,19,76*,1.1µM*
COc1ccc(C#Cc2ccc([C@H]3[C@@H](CO)N4CCCCN(C(=O)Cc5ccncc5)C[C@@H]34)cc2)cc1,2,-4,0,.,-2,.
CN(C)c1ccc(NC(=O)CN2C(=O)CN=C(c3ccccc3)c3cc(Cl)ccc32)cc1,4,-7,-3,3,27*,.
COC(=O)[C@H]1[C@H](CO)[C@H]2Cn3c(ccc(-c4ccccc4F)c3=O)[C@@H]1N2C(C)=O,2,?,11,.,-1,.
CN(C)c1ccc([P+](=O)c2ccc(N(C)C)cc2)cc1,6,-2,2,-1,3,.
NS(=O)(=O)c1nc[nH]c1[N+](=O)[O-],5,29*,-8,2,-1,.
CC[n+]1c(/C=C/C=C/c2ccc(N(C)C)cc2)sc2ccccc21,6,-11,1,2,86*,1µM*
CC[n+]1c(/C=C/N(C)c2ccccc2)sc2ccc(Cl)cc21,.,.,.,-8,.,.
O=C(NC[C@H]1CC[C@H]2[C@H](CN2Cc2cccnc2)O1)C1CC1,-1,0,-7,.,10,.
CN1C2CCC1CC(OC(=O)CCN1CCCC1)C2 (stereo unspecified),.,.,.,-2,-4,.
COc1ccc(C#Cc2ccc([C@@H]3[C@@H](CO)N4CCCCN(C(=O)Cc5cccnc5)C[C@@H]34)cc2)cc1,1,-3,-1,.,-5,.
CC1(C)CC(Nc2ccc(Nc3ccccc3)cc2)CC(C)(C)N1,-1,-1,1,-13,76*,13µM*
C[C@@H]1CN([C@H](C)CO)C(=O)c2c(c3ccccc3n2C)-c2ccccc2CO[C@@H]1CN(C)C(=O)Oc1ccccc1,-3,-24,2,.,1,.
COc1cc2c(c(OC)c1OC)-c1ccc(C(=O)O)cc1[C@@H](NC(C)=O)CC2,.,.,.,-3,.,.
COc1ccc(OC(=O)N(C)C[C@@H]2OCc3ccccc3-c3c(n(C)c4ccccc34)C(=O)N([C@H](C)CO)C[C@H]2C)cc1,-2,2,4,.,5,.
NC(N)=N/N=C/c1cn(-c2ccccc2)nc1-c1cccs1,-2,-2,8,-5,31*,-24%
CN(C)c1ccc(Cc2ccc(N(C)C)cc2)cc1,-1,-1,-3,1,46*,9.3µM*
O=c1ccc2cc(O[C@@H]3O[C@H](CO)[C@@H](O)[C@H](O)[C@H]3O)c(O)cc2o1,154*,-3,4,2,-4,.
CN(C)c1ccc(/C=C/C=C/c2sc3ccccc3[n+]2C)cc1,10,-9,-2,1,61*,3.7µM*
CC=Cc1ccc2n(c1=O)C[C@@H]1[C@@H](CO)[C@H](C(=O)OC)[C@H]2N1CC1CCOCC1 (mixture of isomers),0,-1,3,.,0,.
O=C(O)[C@H]1[C@H](CO)[C@H]2Cn3c(ccc(-c4ccncc4)c3=O)[C@@H]1N2C(=O)C1CCCC1,-3,4,-1,.,-15,.
COc1ccc(C#Cc2ccc([C@@H]3[C@@H](CO)N4CCCCN(C(=O)Cc5ccncc5)C[C@@H]34)cc2)cc1,-1,36*,-4,.,-6,.
